About 83,000 compounds went through this panel and 20% of them were active in at least one assay; those are over-represented in the sample as a whole.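 Interpretation: 100, growth as untreated; towards 0, rising growth inhibition; 0, no net growth; 0 to -100, cell death. Compounds scoring below 10 were considered active.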 Activity calls are given as the source filed them.
Legend:
Experiment in all cases: NCI-60 one-dose screen, 48 h (100 = growth as untreated, 0 = no growth, -100 = all killed)
Details in all cases: 10 µM unless noted
[1] = tested on: DU-145 prostate
[2] = tested on: K-562 leukemia
[3] = tested on: MALME-3M melanoma
[4] = tested on: MDA-MB-231 breast
[5] = tested on: RXF 393 renal
[6] = tested on: SF-268 CNS
[7] = tested on: SF-295 CNS
[8] = tested on: SF-539 CNS
[9] = tested on: UACC-257 melanoma
[10] = tested on: M14 melanoma
[11] = tested on: HCT-15 colon
[12] = tested on: HT29 colon
[13] = tested on: SNB-75 CNS
[14] = tested on: SNB-19 CNS
[15] = tested on: U251 CNS
[16] = tested on: PC-3 prostate
[17] = tested on: SK-MEL-5 melanoma
[18] = tested on: UACC-62 melanoma
[19] = tested on: LOX IMVI melanoma
[20] = tested on: SK-MEL-28 melanoma

Measured: growth

COc1cc(C(C)=C(c2ccc(OCCN(C)C)cc2)c2ccc(OCCN(C)C)cc2)ccc1F
inactive: [1] 102% | [2] 93.3% | [3] 92.6% | [4] 102% | [5] 90.6% | [6] 98.5% | [7] 100% | [8] 101% | [9] 111% | [10] 110% | [11] 101% | [12] 108% | [13] 100% | [14] 98.2% | [15] 106% | [16] 110% | [17] 96.6% | [18] 97.8% | [19] 95.3% | [20] 109%

C#CCOc1cccc(/C(N)=N/C(N)=N/c2nc3ccccc3s2)c1
active: [19] -1.89%
inactive: [1] 97.4% | [2] 82.2% | [3] 111% | [4] 81.9% | [5] 116% | [6] 100% | [7] 31.2% | [8] 105% | [9] 107% | [10] 95.8% | [11] 57.4% | [12] 108% | [13] 109% | [14] 95.5% | [15] 84.9% | [16] 69.8% | [17] 95.3% | [18] 92.3% | [20] 115%

CN1CCN(c2ccc(Nc3nc(NCCNC(=O)c4ccc(F)cc4)c4sccc4n3)cc2)CC1
inactive: [1] 87.8% | [2] 19.8% | [4] 59.4% | [5] 14.1% | [6] 73.8% | [7] 61% | [11] 28.2% | [12] 32% | [13] 91.5% | [14] 91.8% | [15] 37% | [16] 72.2% | [17] 25.2% | [18] 33.8%
active: [3] -54.2% | [8] -64.7% | [9] 0.258% | [10] -10.1% | [19] 8.7% | [20] -8.89%

COc1cc2c3c(cc4c5c(ccc4c3c1OC)OCO5)N(CCN(C)C)C2=O
active: [1] 0.415% | [2] 1.42% | [3] -79.8% | [4] -1.13% | [5] -88.5% | [6] 5.2% | [7] -16.8% | [8] -58.4% | [9] -32.9% | [10] -54.5% | [11] -6.74% | [12] -9.31% | [13] -75.5% | [14] 1.56% | [15] -2.59% | [16] 6.59% | [17] -90.1% | [18] -64% | [19] -82.6% | [20] -86.6%

CCN(CC)CCOc1ccc(C(=C(C)c2ccc(OC)cc2)c2ccc(OCCN(CC)CC)cc2)cc1
inactive: [1] 37.8% | [13] 30.5% | [14] 11.9% | [16] 17%
active: [2] -12.4% | [3] -92.1% | [4] -54.3% | [5] -77.8% | [6] 6.51% | [7] -64.1% | [8] -88.2% | [9] -67.2% | [10] -70.4% | [11] -27.1% | [12] -28.1% | [15] -44.5% | [17] -94.1% | [18] -81.6% | [19] -77.9% | [20] -83.7%

COc1cc(-c2nc(-c3ccccc3)[nH]c2-c2ccnc(NCCCNS(=O)(=O)c3ccc(C)cc3)n2)ccc1F
inactive: [1] 86.7% | [2] 58.9% | [3] 100% | [4] 91.7% | [5] 82.7% | [6] 80.2% | [7] 99.6% | [8] 89.4% | [9] 99.7% | [10] 77.7% | [11] 62.9% | [12] 69.5% | [13] 105% | [14] 104% | [15] 88.6% | [16] 55% | [17] 84.4% | [18] 97.5% | [19] 83.4% | [20] 101%

O=C(/C=C/c1cc(Cl)ccc1Cl)Nc1ncc(Cc2ccc(Cl)cc2)s1
active: [2] 9.62% | [4] 6.75% | [7] -2.3% | [8] -22.6% | [10] 5.98% | [11] 7.86% | [12] -22.8% | [13] 0.161% | [15] 2.48% | [17] 5.45% | [19] -37.3%
inactive: [1] 14.8% | [3] 49% | [5] 33.7% | [6] 34.7% | [9] 49.1% | [14] 19.1% | [16] 27.3% | [18] 29.1% | [20] 52.6%

CC(=O)C1=C(C)NC(NNc2ccccc2)=NC1c1ccc([N+](=O)[O-])cc1 (stereo not given)
inactive: [1] 99.4% | [2] 49% | [3] 116% | [4] 88.1% | [5] 102% | [6] 80.7% | [7] 87.4% | [8] 99.9% | [9] 104% | [10] 101% | [11] 67.9% | [12] 96.5% | [13] 102% | [14] 87.8% | [15] 93.1% | [16] 79.3% | [17] 98.7% | [18] 52.8% | [19] 77.1% | [20] 102%

Reference: PubChem BioAssay (NCI)
